# Measurements from PubChem BioAssay (Tox21).
# Results filed as inconclusive are left out. A call without a number means that no potency is given here. A number with no mark means an inactive call. The source made the active and inactive calls. Unless noted, calls follow the shape of the dose curve; as a rule, active = well fitted curve in the direction sought with a large enough effect in the repeat runs; inconclusive = weak or mixed curves; inactive = no such curve, though single readings can be large; an effect the other way counts as inactive or inconclusive.
# Experiments:
# [1] = biological target: Retinoic acid receptor RXR-alpha (Homo sapiens) (UniProt P19793); test: qHTS assay to identify small molecule agonists of the RXR signaling pathway (AID 1159527; calls by dose curve; also: nearly all actives have a fitted effect of over 35% in size)
# Summary of the method: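 Agonist mode; 9-cis retinoic acid positive control. HEK 293T UAS-bla reporter cells, 2% charcoal-stripped FBS, 16 hr compound exposure at 37 C/5% CO2. LiveBLAzer B/G FRET substrate 2 hr RT; ex 405, em 460/530 nm.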
# [2] = qHTS assay to identify small molecule agonists of the RXR signaling pathway - cell viability counter screen (AID 1159529); also: series mostly up to about 77 µM; nearly all actives have a fitted effect of over 50% in size
# Summary of the method: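 Luminescence from CellTiter-Glo (30 min, RT) measured viability in the same wells as the beta-lactamase reporter readout. Cells: GeneBLAzer RXR-alpha HEK 293T, 2% charcoal-stripped FBS. Compound exposure 16 hr, 37 C.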
# [3] = qHTS assay to identify small molecule antagonists of the retinoid acid receptor (RAR) signaling pathway - cell viability counter screen (AID 1159551); also: nearly all actives have a fitted effect of over 35% in size
# Summary of the method: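 Cytotoxicity counter screen: ATP content quantified by CellTiter-Glo luminescence in C3RL4 cells treated 6 hr at 37 C with compound and retinol (1 uM final). Cells plated at 1,000/well and cultured overnight before dosing.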
# [4] = qHTS assay to identify small molecule antagonists of the estrogen related receptor (ERR) signaling pathway from Tox21 library - cell viability counter screen (AID 1224834); also: nearly all actives have a fitted effect of over 30% in size
# Summary of the method: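 CellTiter-Fluor fluorescence, read after 30 min at 37 C, measures viability of ERR cells. Cells plated at 2,000/well and incubated 6 h before pin-tool compound addition, then exposed 17.5 hours at 37 C.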
# [5] = biological target: Luciferin 4-monooxygenase (Photinus pyralis) (UniProt P08659); test: qHTS assay to identify small molecule inhibitors of firefly luciferase (AID 1224835); also: series mostly up to about 120 µM; nearly all actives have a fitted effect of over 25% in size
# Summary of the method: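 Biochemical qHTS: compounds run as interplate titrations against purified firefly enzyme, with D-luciferin and ATP each at its KM concentration. Light output recorded by CCD imaging.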
# [6] = qHTS assay to identify small molecule agonists of the constitutive androstane receptor (CAR) signaling pathway - cell viability counter screen (AID 1224836); also: series mostly up to about 92 µM; nearly all actives have a fitted effect of over 45% in size
# Summary of the method: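 Viability read-out: CellTiter-Fluor fluorescence after 23 h compound exposure at 37 C/5% CO2 in double-stable HepG2-CYP2B6-hCAR cells, with PK11195 present at 0.75 uM final; compounds tested in 15-point titration.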
# [7] = qHTS assay to identify small molecule antagonists of the constitutive androstane receptor (CAR) signaling pathway - cell viability counter screen (AID 1224837); also: series mostly up to about 92 µM; nearly all actives have a fitted effect of over 45% in size
# Summary of the method: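 Cytotoxicity counter-screen: CellTiter-Fluor fluorescence after 23 h compound exposure (15-point qHTS) in double-stable HepG2-CYP2B6-hCAR cells, with 50 nM CITCO added.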
# [8] = biological target: Nuclear receptor subfamily 1 group I member 3 (Homo sapiens) (UniProt Q14994); test: qHTS assay to identify small molecule antagonists of the constitutive androstane receptor (CAR) signaling pathway (AID 1224838);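 also: HepG2 cells stably expressing hCAR with CYP2B6 luciferase reporter stimulated by CITCO; nearly all actives have a fitted effect of over 40% in size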; also: potency is read from the fitted curve at half-maximal effect
# Summary of the method: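 Antagonism measured as luciferase signal (ONE-Glo, 30 min, room temperature) in CAR-stimulated cells: HepG2-CYP2B6-hCAR double-stable line exposed 24 hr at 37 C to compound in a 15-point series plus 50 nM CITCO.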
# [9] = biological target: Nuclear receptor subfamily 1 group I member 3 (Homo sapiens) (UniProt Q14994); test: qHTS assay to identify small molecule agonists of the constitutive androstane receptor (CAR) signaling pathway (AID 1224839);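 also: HepG2 cells stably carrying human CAR and a CYP2B6 luciferase reporter; series mostly up to about 92 µM; nearly all actives have a fitted effect of over 15% in size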
# Summary of the method: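 Luminescence read-out (ONE-Glo, 30 min, room temperature) from double-stable HepG2-CYP2B6-hCAR cells exposed 24 h to 15-point compound series in presence of 0.75 uM PK11195 final.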
# [10] = qHTS assay to identify small molecule antagonists of the estrogen related receptor signaling pathway with the pleiotropic PPARgamma coactivator (PGC) from Tox21 10K library - cell viability counter screen (AID 1224840; active = well fitted cell-killing curve with a large enough effect in the repeat runs, not every such curve was filed as active; also: nearly all actives have a fitted effect of over 40% in size)
# Summary of the method: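 Counter-screen for cytotoxicity: after 17.5 h compound exposure at 37 C, CellTiter-Fluor reagent added to PGC/ERR cells for 30 min and fluorescence read. Cells were seeded at 2,000 per well 6 h before dosing.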
# [11] = qHTS assay to identify small molecule antagonists of the estrogen related receptor signaling pathway with the pleiotropic PPARgamma coactivator (PGC) from Tox21 10K library (AID 1224841; call rule not given here; also: series mostly up to about 92 µM; actives are mostly falling curves and most rising ones were filed inactive; nearly all actives have a fitted effect of over 50% in size)
# Summary of the method: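 Luminescence (One-Glo, 30 min at room temperature) after 18 h compound treatment at 37 C of PGC/ERR reporter cells plated at 2,000 cells/well and settled 6 h beforehand.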
# [12] = qHTS assay to identify small molecule agonists of the estrogen related receptor signaling pathway with the pleiotropic PPARgamma coactivator (PGC) from Tox21 10K library (AID 1224842); also: nearly all actives have a fitted effect of over 15% in size
# Summary of the method: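 PGC/ERR reporter cell line, 2,000 cells per well, incubated 6 h at 37 C before 23 nL compound in DMSO was added. After 18 h at 37 C, One-Glo luminescence read following 30 min at room temperature.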
# [13] = qHTS assay to identify small molecule agonists of the retinoic acid receptor (RAR) signaling pathway (AID 1159553)
# Summary of the method: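 Luminescence was measured 30 min after luciferase reagent addition at room temperature. Before that, C3RL4 reporter cells (1,000 per well, plated overnight) were treated with compound for 6 hr at 37 C and 5% CO2.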
# [14] = qHTS assay to identify small molecule antagonists of the estrogen related receptor (ERR) signaling pathway - cell viability counter screen (AID 1224818);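 also: series mostly up to about 46 µM; viability measured after 17.5 h of compound exposure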
# Summary of the method: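 Cytotoxicity counter screen: fluorescence from CellTiter-Fluor, added after 17.5 h compound exposure at 37 C and read 30 min later. ERR cell line seeded at 2,000 cells/well, preincubated 6 h before dosing.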
# [15] = qHTS assay to identify small molecule antagonists of the estrogen related receptor signaling pathway with the pleiotropic PPARgamma coactivator (PGC) cell viability counter screen (AID 1224822; also: series mostly up to about 46 µM)
# Summary of the method: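 Viability counter-screen read by fluorescence intensity after 30 min with CellTiter-Fluor at 37 C; PGC/ERR reporter cells were exposed to compounds for 17.5 h at 37 C following a 6 h preincubation.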
# Retinoic acid receptor RXR-alpha (Homo sapiens), sequence (P19793 whole entry, looked up): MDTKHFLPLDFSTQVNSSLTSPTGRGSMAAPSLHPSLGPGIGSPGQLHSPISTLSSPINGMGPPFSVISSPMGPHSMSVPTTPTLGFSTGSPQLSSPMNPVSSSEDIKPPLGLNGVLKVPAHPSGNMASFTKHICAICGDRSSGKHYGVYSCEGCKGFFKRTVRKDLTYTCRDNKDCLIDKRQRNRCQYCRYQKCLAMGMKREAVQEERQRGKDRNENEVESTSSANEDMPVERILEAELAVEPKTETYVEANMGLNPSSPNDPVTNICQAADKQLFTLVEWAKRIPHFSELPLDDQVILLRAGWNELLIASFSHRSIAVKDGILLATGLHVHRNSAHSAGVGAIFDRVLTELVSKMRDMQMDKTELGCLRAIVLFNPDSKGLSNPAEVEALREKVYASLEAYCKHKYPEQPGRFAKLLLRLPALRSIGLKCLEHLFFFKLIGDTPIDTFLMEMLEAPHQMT
# Luciferin 4-monooxygenase (Photinus pyralis), sequence (P08659 whole entry, looked up): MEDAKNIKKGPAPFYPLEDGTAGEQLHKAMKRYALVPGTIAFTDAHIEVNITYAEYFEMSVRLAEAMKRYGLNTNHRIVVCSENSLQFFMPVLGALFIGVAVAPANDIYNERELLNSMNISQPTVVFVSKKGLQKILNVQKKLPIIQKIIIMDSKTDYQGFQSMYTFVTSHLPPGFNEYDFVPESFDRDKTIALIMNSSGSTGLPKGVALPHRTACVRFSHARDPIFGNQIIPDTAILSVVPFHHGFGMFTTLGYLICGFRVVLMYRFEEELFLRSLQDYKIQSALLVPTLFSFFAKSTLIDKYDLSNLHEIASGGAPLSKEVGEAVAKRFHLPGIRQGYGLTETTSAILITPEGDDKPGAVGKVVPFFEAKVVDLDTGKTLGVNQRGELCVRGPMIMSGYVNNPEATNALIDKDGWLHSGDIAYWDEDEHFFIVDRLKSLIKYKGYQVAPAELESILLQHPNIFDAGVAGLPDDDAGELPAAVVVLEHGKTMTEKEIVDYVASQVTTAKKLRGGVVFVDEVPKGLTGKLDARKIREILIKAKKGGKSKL
# Nuclear receptor subfamily 1 group I member 3 (Homo sapiens), sequence (Q14994 whole entry, looked up): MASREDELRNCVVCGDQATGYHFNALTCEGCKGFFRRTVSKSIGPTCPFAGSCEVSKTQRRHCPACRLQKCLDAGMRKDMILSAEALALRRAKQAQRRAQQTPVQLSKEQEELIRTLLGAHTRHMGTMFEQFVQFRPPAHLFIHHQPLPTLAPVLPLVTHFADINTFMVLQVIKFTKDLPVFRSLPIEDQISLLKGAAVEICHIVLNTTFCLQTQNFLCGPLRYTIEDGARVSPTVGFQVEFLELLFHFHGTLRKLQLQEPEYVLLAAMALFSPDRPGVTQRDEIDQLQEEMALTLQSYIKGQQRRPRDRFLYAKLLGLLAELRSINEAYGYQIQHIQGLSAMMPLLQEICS
Structure (SMILES),Potency [1],Potency [2],Potency [3],Potency [4],Potency [5],Potency [6],Potency [7],Potency [8],Potency [9],Potency [10],Potency [11],Potency [12],Potency [13],outcome [14],outcome [15]
O=[N+]([O-])c1cccc(S(=O)(=O)NCCNS(=O)(=O)c2cccc([N+](=O)[O-])c2)c1,inactive,inactive,inactive,inactive,inactive,inactive,inactive,inactive,inactive,inactive,inactive,inactive,–,–,–
C[C@]12CCC(=O)C=C1C=C[C@@H]1[C@@H]2CC[C@@]2(C)[C@H]1CC[C@@]21CCC(=O)O1,inactive,inactive,inactive,inactive,inactive,inactive,inactive,–,–,inactive,inactive,–,–,–,–
CCCCCCCC/C=C\CCCCCCCC(=O)OC(CO)CO,inactive,inactive,inactive,inactive,inactive,inactive,inactive,inactive,inactive,inactive,–,–,inactive,–,–
CCOCCn1c(C2CCN(CCc3ccc(C(C)(C)C(=O)O)cc3)CC2)nc2ccccc21,inactive,inactive,inactive,inactive,inactive,inactive,inactive,–,–,inactive,–,–,–,–,–
CCn1nc(C)c2c1C(=O)NCC(c1ccc(O)cc1)=N2,inactive,inactive,inactive,inactive,inactive,inactive,inactive,inactive,inactive,inactive,–,–,–,–,–
Nc1ccc(S(=O)(=O)O)c(N)c1,inactive,inactive,inactive,inactive,inactive,inactive,inactive,–,–,inactive,inactive,inactive,–,–,–
CN1Cc2cc(C(=O)N3CCC(C4CCNCC4)CC3)ccc2N[C@@H](CC(=O)O)C1=O,inactive,inactive,inactive,inactive,inactive,inactive,inactive,inactive,–,inactive,inactive,inactive,–,–,–
CCCCOC(=O)CCS,inactive,inactive,inactive,inactive,inactive,inactive,inactive,24.3 µM (active),inactive,inactive,–,–,inactive,–,–
NC(=O)Nc1ccc(Cl)cc1,inactive,inactive,inactive,inactive,–,inactive,inactive,inactive,inactive,inactive,inactive,inactive,–,–,–
CCCCCCCCCOC(C)=O,inactive,inactive,inactive,inactive,inactive,inactive,inactive,inactive,inactive,inactive,–,–,–,–,–
Cc1ccccc1N1C(=O)c2cc(S(N)(=O)=O)c(Cl)cc2NC1C (stereo not drawn),inactive,inactive,inactive,inactive,inactive,inactive,inactive,–,–,inactive,–,–,–,inactive,inactive
